“And” between values parts separate entries of the source, which are not always exact repeats. Equal entries are not always repeated. Some compounds were tested as several samples or in several runs, with calls that do not always agree. The source made the active and inactive calls. Where a call stands in place of a potency, no number is given. Unless noted, the call rests on the fitted dose curve; in most records, active means well fitted curve in the direction sought with a large enough effect in the repeat runs; inconclusive means weak or mixed curves; inactive means no such curve, though single readings can be large; an effect the other way counts as inactive or inconclusive.
Experiments:
[1] = qHTS assay to identify small molecule antagonists of the thyroid receptor (TR) signaling pathway (AID 743065); further: nearly all actives have a fitted effect of over 55% in size; further: potency means the concentration at half of the fitted maximal effect
Summary of the method: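 Antagonism measured as loss of luciferase signal in GH3 cells stably carrying a TRE-luciferase reporter, co-treated with compound and T3 (1 nM final) for 23.5 h at 37 C. Viability was read in the same well by CellTiter-Fluor.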

[2] = tested on: thyroid hormone receptor (rat, GH3 cells); assay: qHTS assay to identify small molecule agonists of the thyroid receptor (TR) signaling pathway (AID 743066; calls by dose curve; further: potency means the concentration at half of the fitted maximal effect)
[3] = qHTS assay to identify small molecule antagonists of the estrogen receptor alpha (ER-alpha) signaling pathway - cell viability counter screen (AID 743074; calls by dose curve;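 further: HEK293 cells carrying ER-alpha-UAS-bla reporter stimulated with 17beta-estradiol; nearly all actives have a fitted effect of over 45% in size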; further: potency means the concentration at half of the fitted maximal effect)
[4] = qHTS assay to identify small molecule antagonists of the estrogen receptor alpha (ER-alpha) signaling pathway using the BG1 cell line - cell viability counter screen (AID 743081);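 further: compound given together with 17beta-estradiol as the ER stimulus; nearly all actives have a fitted effect of over 45% in size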; further: potency means the concentration at half of the fitted maximal effect
[5] = target: Aromatase (Homo sapiens) (UniProt P11511); assay: qHTS assay to identify aromatase inhibitors (AID 743083); further: nearly all actives have a fitted effect of over 55% in size; further: potency means the concentration at half of the fitted maximal effect
[6] = qHTS assay to identify aromatase inhibitors - cell viability counter screen (AID 743084);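 further: cells stimulated with testosterone during compound exposure; nearly all actives have a fitted effect of over 55% in size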; further: potency means the concentration at half of the fitted maximal effect
[7] = target: Aryl hydrocarbon receptor (Homo sapiens) (UniProt P35869); assay: qHTS assay to identify small molecule that activate the aryl hydrocarbon receptor (AhR) signaling pathway (AID 743085); further: nearly all actives have a fitted effect of over 15% in size; further: potency means the concentration at half of the fitted maximal effect;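 on activation: HG2L7.5c1 human HepG2 liver cells with stably integrated DRE-driven firefly reporter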
Summary of the method: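 Steps: seed HepG2-AhR-luc cells; allow 5 h at 37C; pin-transfer test compound or vehicle; incubate 24 h at 37C; add viability dye (30 min, 37C) and read fluorescence; add luciferase substrate (30 min, RT) and read luminescence.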

[8] = qHTS assay to identify small molecule that activate the aryl hydrocarbon receptor (AhR) signaling pathway - cell viability counter screen (AID 743086); further: nearly all actives have a fitted effect of over 45% in size; further: potency means the concentration at half of the fitted maximal effect
Summary of the method: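 Cytotoxicity counter screen: CellTiter-Fluor signal (30 min, 37 C) in 4000 HepG2 cells/well carrying the DRE-luciferase reporter, following 24 h compound exposure at 37 C.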

[9] = target: Peroxisome proliferator-activated receptor gamma (Homo sapiens) (UniProt P37231); assay: qHTS assay to identify small molecule agonists of the peroxisome proliferator-activated receptor gamma (PPARg) signaling pathway (AID 743094; active means well fitted activation curve with a large enough effect in the signal ratio in the repeat runs, not every such curve was filed as active; inconclusive means weak or mixed curves, or effect the other way; inactive means no such curve, though single readings can be large or run the other way; the % refers to the signal ratio)
Summary of the method: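 Beta-lactamase FRET fluorescence was the read-out after a 1 h room-temperature substrate step, following 17 h compound treatment at 37C of HEK293H cells expressing a UAS-driven bla reporter responsive to PPARg.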

[10] = target: Peroxisome proliferator-activated receptor gamma (Homo sapiens) (UniProt P37231); assay: qHTS assay to identify small molecule antagonists of the peroxisome proliferator-activated receptor gamma (PPARg) signaling pathway (AID 743191; calls by dose curve; further: nearly all actives have a fitted effect of over 30% in size; further: potency means the concentration at half of the fitted maximal effect)
Summary of the method: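 Beta-lactamase reporter under UAS control in HEK293H PPARg-bla cells; compound treatment 17 h at 37C. Read-out: fluorescence intensity after 1 h room-temperature incubation with LiveBLAzer B/G FRET substrate.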

[11] = qHTS assay to identify small molecule antagonists of the peroxisome proliferator-activated receptor gamma (PPARg) signaling pathway - cell viability counter screen (AID 743194); conditions: Potency: co-treated with 50 nM rosiglitazone unless noted; further: nearly all actives have a fitted effect of over 55% in size; further: potency means the concentration at half of the fitted maximal effect
Summary of the method: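 Viability was measured as CellTiter-Glo luminescence in GeneBLAzer PPARg UAS-bla HEK293H cells. These cells had been exposed 17 h at 37 C to compounds together with rosiglitazone at 50 nM final, with the beta-lactamase readout taken in the same wells.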

[12] = qHTS assay for small molecule agonists of the antioxidant response element (ARE) signaling pathway (AID 743202; active means well fitted activation curve with a large enough effect in the signal ratio in the repeat runs, not every such curve was filed as active; inconclusive means weak or mixed curves, or effect the other way; inactive means no such curve, though single readings can be large or run the other way; the % refers to the signal ratio; further: potency means the concentration at half of the fitted maximal effect)
Summary of the method: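 An ARE-responsive beta-lactamase gene stably integrated in HepG2 cells serves as reporter. After 5 h plating and 16 h compound incubation at 37 C, fluorescence of the B/G FRET substrate was measured.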

[13] = qHTS assay for small molecule agonists of the antioxidant response element (ARE) signaling pathway - cell viability counter screen (AID 743203; calls by dose curve; further: nearly all actives have a fitted effect of over 55% in size; further: potency means the concentration at half of the fitted maximal effect)
Summary of the method: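 HepG2 cells carrying ARE-driven beta-lactamase; 2,000 cells/well; 5 hrs plating; compound pinned from DMSO; 16 hrs 37C/5% CO2; CellTiter-Glo added; 30 min RT; luminescence.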

[14] = qHTS assay for small molecule activators of the heat shock response signaling pathway - cell viability counter screen (AID 743209); further: nearly all actives have a fitted effect of over 50% in size; further: potency means the concentration at half of the fitted maximal effect
Summary of the method: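 Luminescence from CellTiter-Glo, added after the beta-lactamase FRET read, gave the viability signal. Cells were HSE-bla HeLa treated with DMSO-dissolved compounds for 5 h at 37 C following overnight plating.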

[15] = qHTS assay for small molecule activators of the heat shock response signaling pathway (AID 743210; active means well fitted activation curve with a large enough effect in the signal ratio in the repeat runs, with a control signal flat, not every such curve was filed as active; inconclusive means weak or mixed curves; the % refers to the signal ratio;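 further: HeLa cells with beta-lactamase reporter driven by heat shock elements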)
Summary of the method: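 In HSE-bla HeLa cells, 5 h compound incubation (37 C) precedes addition of LiveBLAzer B/G substrate; after 2.5 h at room temperature, fluorescence intensity indicates reporter induction.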

[16] = qHTS assay to identify small molecule agonists of the peroxisome proliferator-activated receptor delta (PPARd) signaling pathway - cell viability counter screen (AID 743211); further: nearly all actives have a fitted effect of over 55% in size; further: potency means the concentration at half of the fitted maximal effect
Summary of the method: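 Viability of GeneBLAzer PPARd UAS-bla HEK293H cells was assessed after 17 h compound incubation at 37C, using CellTiter-Glo reagent added after the reporter read and luminescence recorded 30 min later.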

[17] = target: Estrogen receptor (Homo sapiens) (UniProt P03372); assay: qHTS assay to identify small molecule antagonists of the estrogen receptor alpha (ER-alpha) signaling pathway (AID 743069; active means well fitted curve in the direction sought with a large enough effect in the signal ratio in the repeat runs, not every such curve was filed as active; inconclusive means weak or mixed curves, or effect the other way; inactive means no such curve, though single readings can be large or run the other way; the % refers to the signal ratio; further: potency means the concentration at half of the fitted maximal effect)
Summary of the method: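 Compound effects are measured against 17beta-estradiol stimulation in HEK293 cells with a UAS-controlled beta-lactamase reporter for ER-alpha. Exposure lasts 18 hr at 37C; LiveBLAzer B/G FRET substrate follows for 2 hr at room temperature.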

[18] = target: Estrogen receptor (Homo sapiens) (UniProt P03372); assay: qHTS assay to identify small molecule agonists of the estrogen receptor alpha (ER-alpha) signaling pathway (AID 743075; calls by dose curve; further: potency means the concentration at half of the fitted maximal effect)
[19] = qHTS assay to identify small molecule antagonists of the estrogen receptor alpha (ER-alpha) signaling pathway using the BG1 cell line (AID 743080; calls by dose curve;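 further: BG1 cells stimulated with 17beta-estradiol alongside compound; nearly all actives have a fitted effect of over 25% in size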; further: potency means the concentration at half of the fitted maximal effect)
Summary of the method: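 Endogenous full-length ER-alpha in BG1-Luc-4E2 cells drives a stably integrated 4×ERE luciferase gene; compounds were tested against 17beta-estradiol over 21.5 h, with luminescence and multiplexed viability fluorescence recorded.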

[20] = target: Estrogen receptor (Homo sapiens) (UniProt P03372); assay: qHTS assay to identify small molecule agonists of the estrogen receptor alpha (ER-alpha) signaling pathway using the BG1 cell line (AID 743079); conditions: BG1Luc4E2 cells, ERE-luciferase agonist, 22 h; activation: at 70.3 µM (top of the series) unless noted; further: nearly all actives have a fitted effect of over 20% in size; further: potency means the concentration at half of the fitted maximal effect

Aromatase (Homo sapiens), sequence (P11511 whole entry, looked up): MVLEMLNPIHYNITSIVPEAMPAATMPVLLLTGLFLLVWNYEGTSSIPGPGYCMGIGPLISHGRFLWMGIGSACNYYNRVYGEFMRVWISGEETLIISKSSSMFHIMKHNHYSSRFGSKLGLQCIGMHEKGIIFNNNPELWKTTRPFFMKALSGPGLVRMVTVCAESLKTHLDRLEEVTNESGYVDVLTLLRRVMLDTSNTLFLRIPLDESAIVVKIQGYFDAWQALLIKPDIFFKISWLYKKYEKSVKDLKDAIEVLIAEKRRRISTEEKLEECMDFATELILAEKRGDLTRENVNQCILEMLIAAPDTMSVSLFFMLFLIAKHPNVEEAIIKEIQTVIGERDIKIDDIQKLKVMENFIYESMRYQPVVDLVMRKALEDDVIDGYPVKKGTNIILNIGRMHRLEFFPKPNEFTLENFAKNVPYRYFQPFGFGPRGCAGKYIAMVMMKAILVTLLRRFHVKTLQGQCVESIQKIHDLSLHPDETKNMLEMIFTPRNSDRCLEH
Peroxisome proliferator-activated receptor gamma (Homo sapiens), sequence (P37231 whole entry, looked up): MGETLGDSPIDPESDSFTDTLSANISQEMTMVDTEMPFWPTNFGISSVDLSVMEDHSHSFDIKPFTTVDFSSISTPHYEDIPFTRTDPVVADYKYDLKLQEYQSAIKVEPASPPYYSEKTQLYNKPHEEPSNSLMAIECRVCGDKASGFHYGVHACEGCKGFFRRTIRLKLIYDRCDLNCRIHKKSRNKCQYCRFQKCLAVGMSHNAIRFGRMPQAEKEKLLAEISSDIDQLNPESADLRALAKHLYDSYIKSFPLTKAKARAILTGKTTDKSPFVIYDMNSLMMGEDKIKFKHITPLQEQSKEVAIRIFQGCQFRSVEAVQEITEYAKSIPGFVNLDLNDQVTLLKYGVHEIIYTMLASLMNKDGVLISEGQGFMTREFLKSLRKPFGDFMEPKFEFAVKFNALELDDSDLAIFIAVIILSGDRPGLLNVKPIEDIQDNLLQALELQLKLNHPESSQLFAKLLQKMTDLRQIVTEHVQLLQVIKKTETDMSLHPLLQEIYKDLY
Estrogen receptor (Homo sapiens), sequence (P03372 whole entry, looked up): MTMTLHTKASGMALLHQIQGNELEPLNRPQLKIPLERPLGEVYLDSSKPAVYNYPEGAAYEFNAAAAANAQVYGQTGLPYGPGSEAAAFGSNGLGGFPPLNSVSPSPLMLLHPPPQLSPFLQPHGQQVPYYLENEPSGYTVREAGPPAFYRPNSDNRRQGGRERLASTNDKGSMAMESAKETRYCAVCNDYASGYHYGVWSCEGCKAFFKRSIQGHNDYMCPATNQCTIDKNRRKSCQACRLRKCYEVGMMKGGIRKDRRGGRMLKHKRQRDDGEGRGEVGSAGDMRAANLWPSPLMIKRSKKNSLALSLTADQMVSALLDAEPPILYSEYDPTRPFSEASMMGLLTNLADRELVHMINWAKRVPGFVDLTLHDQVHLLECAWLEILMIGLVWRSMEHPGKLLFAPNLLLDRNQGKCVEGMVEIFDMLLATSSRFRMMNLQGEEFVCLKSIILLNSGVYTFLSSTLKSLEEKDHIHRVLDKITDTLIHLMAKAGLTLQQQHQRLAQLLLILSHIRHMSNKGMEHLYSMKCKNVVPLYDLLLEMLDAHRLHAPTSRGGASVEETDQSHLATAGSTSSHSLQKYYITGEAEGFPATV
Aryl hydrocarbon receptor (Homo sapiens), sequence (P35869 whole entry, looked up): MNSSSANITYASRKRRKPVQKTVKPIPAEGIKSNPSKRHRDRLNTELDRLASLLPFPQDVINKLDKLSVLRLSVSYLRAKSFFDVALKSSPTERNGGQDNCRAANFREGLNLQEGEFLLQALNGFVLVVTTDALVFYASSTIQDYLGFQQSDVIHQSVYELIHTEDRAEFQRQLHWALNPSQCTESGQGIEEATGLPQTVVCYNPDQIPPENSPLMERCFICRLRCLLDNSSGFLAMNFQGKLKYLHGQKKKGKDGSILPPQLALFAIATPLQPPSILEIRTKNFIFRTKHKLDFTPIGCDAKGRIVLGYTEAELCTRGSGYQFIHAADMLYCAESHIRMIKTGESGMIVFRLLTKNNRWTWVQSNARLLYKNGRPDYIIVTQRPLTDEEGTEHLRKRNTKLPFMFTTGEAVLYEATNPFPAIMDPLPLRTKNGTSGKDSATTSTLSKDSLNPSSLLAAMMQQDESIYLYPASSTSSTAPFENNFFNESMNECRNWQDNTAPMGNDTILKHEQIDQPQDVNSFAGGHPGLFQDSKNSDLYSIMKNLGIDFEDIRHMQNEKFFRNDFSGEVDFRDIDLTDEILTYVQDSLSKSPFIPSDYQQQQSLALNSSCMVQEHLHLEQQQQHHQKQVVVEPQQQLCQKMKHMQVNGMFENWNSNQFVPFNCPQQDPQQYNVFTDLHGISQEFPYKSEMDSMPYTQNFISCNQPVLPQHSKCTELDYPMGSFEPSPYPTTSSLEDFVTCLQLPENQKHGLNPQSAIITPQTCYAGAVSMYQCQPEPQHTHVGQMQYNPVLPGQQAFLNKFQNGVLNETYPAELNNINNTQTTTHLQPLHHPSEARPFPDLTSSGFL

SMILES	Potency [1]	Potency [2]	Potency [3]	Potency [4]	Potency [5]	Potency [6]	Potency [7]	Potency [8]	Potency [9]	Potency [10]	Potency [11]	Potency [12]	Potency [13]	Potency [14]	Potency [15]	Potency [16]	Potency [17]	Potency [18]	Potency [19]	Potency [20]
O=P(OCCCl)(OCCCl)OCCCl	inactive	inactive	inactive	inactive	inactive	inactive	inactive	inactive	inactive	inactive	inactive	inactive	inactive	inactive	inactive	inactive	–	–	–	–
Cn1c(-c2ccccc2)cc(-c2ccccc2)[n+]1C	inactive	inactive	–	inactive	54.4 µM (active) and 54.5 µM (active)	inactive	inactive	inactive	inactive	inactive	inactive	–	inactive	inactive	–	inactive	inactive	inactive	30.6 µM (active)	–
O=[N+]([O-])c1ccc(Cl)c([N+](=O)[O-])c1	4.39 µM (active) and 4.86 µM (active)	inactive	49.7 µM (active) and 24.5 µM (active)	62.1 µM (active) and 61.1 µM (active)	6.21 µM (active) and 8.63 µM (active)	6.21 µM (active) and 6.86 µM (active)	–	24.7 µM (active) and 27.3 µM (active)	–	8.85 µM (active) and 8.71 µM (active)	11.1 µM (active) and 9.77 µM (active)	–	12.4 µM (active) and 6.86 µM (active)	9.92 µM (active) and 4.9 µM (active)	–	19.8 µM (active) and 19.5 µM (active)	–	inactive	–	–
CC(C)(O)C(=O)Nc1ccc([N+](=O)[O-])c(C(F)(F)F)c1	62.4 µM (active)	inactive	inactive	–	inactive	inactive	inactive	inactive	–	–	inactive	27.9 µM (active) and 22.4 µM (active)	inactive	inactive	inactive	inactive	–	inactive	55.6 µM (active)	–
NN=C(N)N	inactive	inactive	inactive	inactive	inactive	inactive	30.6 µM (active)	inactive	inactive	inactive	inactive	inactive	inactive	inactive	inactive	inactive	–	–	–	–
Clc1ccccc1-c1nnc(-c2ccccc2Cl)nn1	inactive	inactive	inactive	inactive	inactive	inactive	inactive	inactive	inactive	inactive	inactive	inactive	inactive	inactive	inactive	inactive	–	inactive	–	27.1 µM (active) and 43.1 µM (active)
CCCCCCCCCc1ccc(O)cc1	30.9 µM (active)	inactive	–	inactive	49.1 µM (active)	55 µM (active)	inactive	inactive	inactive	–	–	–	–	–	–	inactive	inactive	inactive	inactive	6.93 µM (active)
Cc1ccc([N+](=O)[O-])cc1	inactive	inactive	–	inactive	inactive	inactive	–	inactive	inactive	inactive	inactive	inactive	inactive	inactive	inactive	inactive	inactive	inactive	inactive	inactive
CCCCCCCC[N+](C)(CCCCCCCC)CCCCCCCC	1.37 µM (active) and 2.73 µM (active)	inactive	7.75 µM (active) and 27.6 µM (active) and 8.71 µM (active)	inactive and 13.7 µM (active) and 27.3 µM (active)	15.3 µM (active) and 3.44 µM (active) and 15.4 µM (active)	17.2 µM (active) and 4.86 µM (active) and 27.3 µM (active)	inactive	inactive and 24.3 µM (active)	–	–	7.75 µM (active) and 3.47 µM (active) and 5.49 µM (active)	–	12.2 µM (active) and 19.4 µM (active) and 8.63 µM (active)	13.8 µM (active) and 4.37 µM (active)	–	4.36 µM (active) and 2.46 µM (active) and 5.49 µM (active)	–	–	–	–
OCCOCCO	inactive	inactive	–	inactive	inactive	inactive	inactive	inactive	inactive	inactive	inactive	inactive	inactive	inactive	–	inactive	inactive	inactive	inactive	inactive
Clc1cccc(Cl)c1	inactive	inactive	inactive	inactive	inactive	inactive	inactive	inactive	inactive	inactive	inactive	inactive	inactive	inactive	inactive	inactive	–	–	–	–
CC(C)(c1ccccc1)c1ccc(O)c(C(C)(C)c2ccccc2)c1	15.2 µM (active) and 13.7 µM (active)	1.52 µM (active)	54.9 µM (active)	60.6 µM (active) and inactive	60.6 µM (active)	48.1 µM (active)	–	inactive	–	–	15.3 µM (active) and 19.5 µM (active)	–	54 µM (active) and 21.7 µM (active)	48.5 µM (active) and 24.5 µM (active)	–	21.7 µM (active) and 19.5 µM (active)	inactive	–	–	–
CCNCC	inactive	inactive	inactive	inactive	inactive	inactive	inactive	inactive	inactive	inactive	inactive	inactive	inactive	inactive	inactive	inactive	–	–	–	–
CC(C)Nc1ccc(Nc2ccccc2)cc1	11.9 µM (active) and 30.5 µM (active) and 17.2 µM (active)	inactive	48.8 µM (active) and 43.6 µM (active)	inactive	13.3 µM (active) and 27.2 µM (active)	30.5 µM (active) and 54.5 µM (active)	inactive and 2.17 µM (active)	–	–	–	–	27.3 µM (active)	inactive	inactive	–	–	–	inactive	–	–
N#CCCCCC#N	inactive	inactive	inactive	inactive	inactive	inactive	inactive	inactive	inactive	inactive	inactive	inactive	inactive	inactive	inactive	inactive	–	–	–	–
S=c1[nH]c2ccccc2[nH]1	inactive	inactive	inactive	inactive	inactive	inactive	68.6 µM (active)	inactive	inactive	inactive	inactive	–	inactive	inactive	inactive	inactive	–	–	–	–
CC1CC(=O)O1 (centres undefined)	inactive	inactive	inactive	inactive	inactive	inactive	inactive	inactive	inactive	inactive	inactive	inactive	inactive	inactive	inactive	inactive	–	–	–	–
CCOP(=S)(OCC)OP(=S)(OCC)OCC	inactive	inactive	inactive	inactive	inactive	inactive	inactive	inactive	inactive	inactive	inactive	inactive	inactive	inactive	inactive	inactive	–	–	–	–
CCOP(=O)(OCC)OCC	inactive	inactive	inactive	inactive	inactive	inactive	inactive	inactive	inactive	inactive	inactive	inactive	inactive	inactive	inactive	inactive	–	–	–	–
COc1ccc(CO)cc1	inactive	inactive	inactive	inactive	inactive	inactive	inactive	inactive	–	–	inactive	inactive	inactive	inactive	inactive	inactive	–	–	–	–
Cc1cccc(N=Nc2ccc(N(C)C)cc2)c1	inactive	inactive	inactive	31.2 µM (active) and 27.3 µM (active)	inactive	–	–	–	inactive	–	inactive	–	inactive	inactive	–	inactive	inactive	inactive	–	139 nM (active) and 864 nM (active)
Nc1ccc2ccccc2c1	inactive	inactive	–	inactive	inactive	inactive	–	inactive	inactive	inactive	inactive	inactive	inactive	inactive	inactive	inactive	inactive	inactive	–	inactive
Oc1ccc(Cl)cc1Cl	inactive	inactive	–	inactive	inactive	inactive	–	inactive	inactive	inactive	inactive	inactive	inactive	inactive	inactive	inactive	inactive	inactive	inactive	inactive
Brc1ccc(Br)cc1	inactive	inactive	inactive	inactive	inactive	inactive	–	inactive	inactive	inactive	inactive	inactive	inactive	inactive	–	inactive	–	–	–	–
[CH3][Sn]([Cl])([Cl])[Cl]	–	–	inactive	inactive	inactive	inactive	–	inactive	inactive	inactive	inactive	inactive	inactive	inactive	inactive	inactive	–	–	–	–
CCCCC(C#N)(Cn1cncn1)c1ccc(Cl)cc1 (centres undefined)	–	inactive	inactive	inactive	4.84 µM (active) and 3.86 µM (active)	inactive	inactive	inactive	inactive	inactive	inactive	inactive	inactive	inactive	inactive	inactive	inactive	inactive	30.5 µM (active) and 61.1 µM (active)	inactive
CCC[CH2][Sn]([Cl])([Cl])[CH2]CCC	49.2 nM (active) and 10.9 nM (active)	–	6.24 µM (active) and 2.75 µM (active)	2.46 µM (active) and 770 nM (active)	694 nM (active) and 172 nM (active)	1.39 µM (active) and 686 nM (active)	–	1.39 µM (active) and 486 nM (active)	–	–	882 nM (active) and 43.6 nM (active)	–	276 nM (active) and 34.4 nM (active)	54.9 nM (active)	–	198 nM (active) and 61.6 nM (active)	786 nM [inconclusive] (active) and 692 nM [inconclusive] (active)	44.2 µM [inconclusive] (active) and 43.6 µM [inconclusive] (active)	–	–

— PubChem BioAssay (Tox21)
